Results taken from PubChem BioAssay AID1159580 (chemical genetic matrix, 2015).
Where “and” joins values, the source holds several entries; their conditions need not be identical. Equal entries are not always repeated. About 2,000 (36%) of roughly 5,500 compounds were called active. Not shown: some 18% with an inconclusive outcome. Rule as the data show it: active = normalized growth mostly below about 0.91 (no sharp cut-off); inconclusive = no clear call, values can overlap the other calls; inactive = mostly above about 0.92. Some of the results follow.

Experiment: chemical genetic growth profiling, strain panel (AID 1159580);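 also: tested at 20 µM; growth read once vehicle control cultures reached saturation at 30 °C; 1 = growth at the plate median or of vehicle wells; lower values mean less growth of the strain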
Conditions: S. cerevisiae deletion strains, growth OD

Measured: normalized growth

NCC[C@@H](O)C(=O)N[C@@H]1C[C@H](N)[C@@H](O[C@H]2O[C@H](CN)[C@@H](O)[C@H](O)[C@H]2O)[C@H](O)[C@H]1O[C@H]1O[C@H](CO)[C@@H](O)[C@H](N)C1O (stereo partly specified)
inactive: locus YAL013W, strain DEP1, active compounds read low 0.974 | locus YAL021C, strain ccr4, active compounds read low 1.02 | locus YAL026C, strain drs2, active compounds read low 1.02 | locus YAL030W, strain snc1, active compounds read low 1.04 | locus YBL061C, strain skt5, active compounds read low 1.03 | locus YBR009C, strain hhf1, active compounds read low 1.03 | locus YBR021W, strain FUR4, active compounds read low 0.96 | locus YBR023C, strain chs3, active compounds read low 1.04 | locus YBR171W, strain sec66, active compounds read low 1.04 | locus YBR229C, strain ROT2, active compounds read low 0.999 | locus YBR231C, strain swc5, active compounds read low 1.04 | locus YBR279W, strain paf1, active compounds read low 1.03 | locus YCL011C, strain gbp2, active compounds read low 1.03 | locus YCL016C, strain dcc1, active compounds read low 1.04 | locus YCL029C, strain bik1, active compounds read low 1.02 | locus YCL061C, strain MRC1, active compounds read low 1.02 | locus YCL069W, strain vba3, active compounds read low 1.04 | locus YCR088W, strain abp1, active compounds read low 1.03 | locus YDL005C, strain med2, active compounds read low 1.04 | locus YDL035C, strain GPR1, active compounds read low 0.986 | locus YDL040C, strain nat1, active compounds read low 1.04 | locus YDL074C, strain BRE1, active compounds read low 0.983 | locus YDL101C, strain DUN1, active compounds read low 0.999 | locus YDL185W, strain tfp1, active compounds read low 1.02 | locus YDL192W, strain arf1, active compounds read low 1.01 | locus YDR001C, strain nth1, active compounds read low 1.02 | locus YDR069C, strain doa4, active compounds read low 1.03 | locus YDR101C, strain arx1, active compounds read low 0.998 | locus YDR137W, strain rgp1, active compounds read low 1.04 | locus YDR159W, strain sac3, active compounds read low 1.05 | locus YDR162C, strain NBP2, active compounds read low 1.01 | locus YDR195W, strain ref2 1.08 | locus YDR297W, strain sur2, active compounds read low 1.03 | locus YDR318W, strain mcm21, active compounds read low 1.01 | locus YDR334W, strain swr1, active compounds read low 1.01 | locus YDR335W, strain msn5, active compounds read low 1.04 | locus YDR388W, active compounds read low 1.01 | locus YDR392W, strain spt3, active compounds read low 1.06 | locus YDR502C, strain sam2, active compounds read low 1.01 | locus YEL003W, strain gim4, active compounds read low 1.03 | locus YEL037C, strain rad23, active compounds read low 1.03 | locus YEL061C, strain CIN8 (second series), active compounds read low 1.04 | locus YEL061C, strain CIN8, active compounds read low 1 | locus YER015W, strain faa2, active compounds read low 1.03 | locus YER016W, strain bim1, active compounds read low 1 | locus YER110C, active compounds read low 1.03 | locus YER111C, strain swi4, active compounds read low 1.03 | locus YER155C, strain BEM2 (second series), active compounds read low 1.02 | locus YER155C, strain BEM2, active compounds read low 1.01 | locus YER167W, strain BCK2, active compounds read low 0.986 | locus YFR010W, strain ubp6, active compounds read low 1.05 | locus YGL078C, strain dbp3, active compounds read low 1 | locus YGL086W, strain mad1, active compounds read low 1 | locus YGL167C, strain pmr1, active compounds read low 1.03 | locus YGL173C, strain kem1, active compounds read low 1.04 | locus YGL227W, strain vid30, active compounds read low 1.05 | locus YGL240W, strain doc1, active compounds read low 1.01 | locus YGL248W, strain PDE1, active compounds read low 0.999 | locus YGL253W, strain hxk2, active compounds read low 1.02 | locus YGR078C, strain PAC10, active compounds read low 0.997 | locus YGR135W, strain pre9, active compounds read low 0.988 | locus YGR252W, strain gcn5, active compounds read low 0.944 | locus YHR013C, strain ard1, active compounds read low 1.04 | locus YHR027C, strain rpn1, active compounds read low 1.03 | locus YHR030C, strain SLT2, active compounds read low 1.01 and 1.02 | locus YHR079C, strain IRE1 (second series), active compounds read low 1.02 | locus YHR079C, strain IRE1, active compounds read low 1.03 | locus YHR094C, strain hxt1, active compounds read low 1.03 | locus YHR129C, strain ARP1, active compounds read low 1.01 | locus YHR142W, strain chs7, active compounds read low 1.06 | locus YHR200W, strain rpn10, active compounds read low 1.02 | locus YIL066C, strain RNR3, active compounds read low 1 | locus YIL073C, strain SPO22, active compounds read low 1.19 | locus YIL125W, strain kgd1, active compounds read low 1.01 | locus YIR030C, strain dcg1, active compounds read low 1.03 | locus YJL092W, strain hpr5, active compounds read low 1.03 | locus YJL095W, strain BCK1 (second series), active compounds read low 1 | locus YJL095W, strain BCK1, active compounds read low 0.999 and 1.02 | locus YJL115W, strain asf1, active compounds read low 1.04 | locus YJL129C, strain trk1, active compounds read low 1.07 | locus YJL134W, strain LCB3, active compounds read low 1.01 | locus YJL154C, strain vps35, active compounds read low 1.03 | locus YJL164C, strain tpk1, active compounds read low 1.01 | locus YJL166W, strain qcr8, active compounds read low 1.03 | locus YJL168C, strain set2, active compounds read low 1.01 | locus YJL187C, strain SWE1 (second series), active compounds read low 0.999 | locus YJL187C, strain SWE1, active compounds read low 1.03 | locus YJR043C, strain POL32, active compounds read low 0.983 | locus YJR066W, strain TOR1, active compounds read low 0.975 | locus YJR075W, strain HOC1, active compounds read low 0.995 | locus YKL009W, strain mrt4, active compounds read low 1.02 | locus YKL068W, active compounds read low 1.01 | locus YKL085W, strain MDH1 (second series), active compounds read low 1.01 | locus YKL085W, strain MDH1, active compounds read low 1.01 | locus YKL160W, strain elf1, active compounds read low 1.01 | locus YKR001C, strain vps1, active compounds read low 1.01 | locus YKR026C, strain gcn3, active compounds read low 1.07 | locus YKR091W, strain srl3, active compounds read low 1.01 | locus YLL001W, strain dnm1, active compounds read low 1.02 | locus YLL026W, active compounds read low 1.01 | locus YLL041C, strain sdh2, active compounds read low 1.03 | locus YLR027C, strain aat2, active compounds read low 1.02 | locus YLR039C, strain RIC1, active compounds read low 1.04 | locus YLR058C, strain SHM2, active compounds read low 1.01 | locus YLR102C, strain apc9, active compounds read low 1.01 | locus YLR113W, strain HOG1, active compounds read low 1.03 | locus YLR221C, strain rsa3, active compounds read low 1.01 | locus YLR258W, strain gsy2, active compounds read low 1.02 | locus YLR262C, strain YPT6 (second series), active compounds read low 1.03 | locus YLR262C, strain YPT6, active compounds read low 1.04 | locus YLR268W, strain sec22, active compounds read low 1.04 | locus YLR320W, strain mms22, active compounds read low 1.03 | locus YLR330W, strain CHS5, active compounds read low 1.01 | locus YLR342W, strain FKS1 (second series), active compounds read low 0.966 | locus YLR342W, strain FKS1, active compounds read low 1.03 | locus YLR357W, strain rsc2, active compounds read low 1.09 | locus YLR370C, strain arc18, active compounds read low 1.03 | locus YLR371W, strain rom2, active compounds read low 1.01 | locus YLR384C, strain iki3, active compounds read low 1.03 | locus YLR418C, strain cdc73, active compounds read low 1.01 | locus YML016C, strain PPZ1, active compounds read low 1.01 | locus YML032C, strain rad52, active compounds read low 1.01 | locus YML120C, strain ndi1, active compounds read low 1.02 | locus YML124C, strain tub3, active compounds read low 1.01 | locus YMR058W, strain fet3, active compounds read low 1.04 | locus YMR078C, strain ctf18, active compounds read low 1.02 | locus YMR125W, strain sto1, active compounds read low 1.06 | locus YMR129W, active compounds read low 1.03 | locus YMR205C, strain PFK2, active compounds read low 1.05 | locus YMR223W, strain ubp8, active compounds read low 1.01 | locus YMR231W, strain pep5, active compounds read low 1.03 | locus YMR263W, strain SAP30, active compounds read low 1 | locus YMR307W, strain GAS1, active compounds read low 0.921 | locus YNL067W, strain RPL9B, active compounds read low 0.992 | locus YNL071W, strain lat1, active compounds read low 1.02 | locus YNL153C, strain GIM3, active compounds read low 0.996 | locus YNL183C, strain NPR1, active compounds read low 0.952 | locus YNL209W, strain ssb2, active compounds read low 1.02 | locus YNL233W, strain BNI4, active compounds read low 1.02 | locus YNL248C, strain rpa49, active compounds read low 0.984 | locus YNL250W, strain rad50, active compounds read low 1.01 | locus YNL271C, strain bni1, active compounds read low 1.02 | locus YNL298W, strain CLA4, active compounds read low 1.02 | locus YNL307C, strain MCK1, active compounds read low 1.02 | locus YNL322C, strain KRE1 (second series), active compounds read low 1.04 | locus YNL322C, strain KRE1, active compounds read low 1.01 | locus YNR049C, strain mso1, active compounds read low 1.03 | locus YNR052C, strain pop2, active compounds read low 1.02 | locus YOL006C, strain TOP1, active compounds read low 0.932 | locus YOL012C, strain htz1 0.906 | locus YOL147C, strain pex11, active compounds read low 1.02 | locus YOR001W, strain rrp6, active compounds read low 1.05 | locus YOR061W, strain CKA2, active compounds read low 1.01 | locus YOR069W, strain VPS5, active compounds read low 1.01 | locus YOR070C, strain gyp1, active compounds read low 1.03 | locus YOR080W, strain dia2, active compounds read low 1.05 | locus YOR083W, strain WHI5, active compounds read low 1.02 | locus YOR106W, strain vam3, active compounds read low 1.04 | locus YOR136W, strain idh2, active compounds read low 1.02 | locus YOR144C, strain elg1, active compounds read low 1.02 | locus YOR184W, strain ser1, active compounds read low 1.03 | locus YOR231W, strain MKK1, active compounds read low 1 | locus YOR265W, strain rbl2, active compounds read low 1.04 | locus YOR270C, strain vph1, active compounds read low 1.05 | locus YOR290C, strain snf2, active compounds read low 1.04 | locus YOR316C, strain cot1, active compounds read low 1.02 | locus YPL051W, strain arl3, active compounds read low 1.02 | locus YPL078C, strain atp4, active compounds read low 1.03 | locus YPL106C, strain sse1, active compounds read low 1.07 | locus YPL240C, strain hsp82, active compounds read low 1.02 | locus YPL256C, strain CLN2, active compounds read low 1.04 | locus YPR119W, strain clb2, active compounds read low 1.01 | locus YPR141C, strain kar3, active compounds read low 1.01 | locus YPR163C, strain tif3, active compounds read low 1.02 | locus YPR167C, strain met16, active compounds read low 1.02 | strain wtn01, active compounds read low 1.01
